# In ChEMBL document CHEMBL3988442, “University of Dundee, Small-Polar-MMV Screening Library” (2021):
# Target: T1, Aspartate--tRNA(Asp/Asn) ligase (Mycobacterium tuberculosis (strain ATCC 25618 / H37Rv)) (UniProt P9WFW3)
# T1 sequence (whole entry): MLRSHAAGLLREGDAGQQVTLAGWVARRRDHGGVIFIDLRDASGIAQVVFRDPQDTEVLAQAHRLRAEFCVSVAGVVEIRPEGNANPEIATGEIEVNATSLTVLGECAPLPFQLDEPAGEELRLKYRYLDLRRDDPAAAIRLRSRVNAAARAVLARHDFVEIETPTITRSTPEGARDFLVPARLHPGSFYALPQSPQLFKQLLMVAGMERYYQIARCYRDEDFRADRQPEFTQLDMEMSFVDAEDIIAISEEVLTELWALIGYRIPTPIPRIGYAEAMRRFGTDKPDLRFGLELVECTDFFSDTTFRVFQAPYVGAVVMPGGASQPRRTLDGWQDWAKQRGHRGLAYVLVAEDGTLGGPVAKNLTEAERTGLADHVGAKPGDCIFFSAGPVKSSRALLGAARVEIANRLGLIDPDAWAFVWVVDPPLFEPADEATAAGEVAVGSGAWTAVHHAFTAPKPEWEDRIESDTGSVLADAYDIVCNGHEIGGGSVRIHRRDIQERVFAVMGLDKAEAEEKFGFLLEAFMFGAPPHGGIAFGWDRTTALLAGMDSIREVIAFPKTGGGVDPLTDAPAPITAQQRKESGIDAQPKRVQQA
# Assay: Assay for Asp RNA synthetase-1 from Mycobacterium tuberculosis
# Type: functional
# Parameters: scale not given: in the data most compounds retested in dose-response had high values
# Details: 30 µM
row,Structure (SMILES),Percent Effect
1,Cc1cnc(NC(=O)c2ccc(-n3ncc(C#N)c3N)cc2)s1,0%
2,Cc1ncc(C)c(N2CCCC(CO)(Cc3cccc(Cl)c3)C2)n1 (stereo not given),2.71%
3,CCC(=O)Nc1ccc2c(c1)CN(C(=O)c1ccco1)CC2,-3.28%
4,Cc1cnn(CC2CN(Cc3nc4ccccc4nc3C)CCO2)c1 (stereo not given),-3.52%
5,Cn1cnnc1C1CCCN(C(=O)NCCNc2ccccn2)C1 (stereo not given),-6.46%
6,O=C(c1ccnnc1)N1C[C@@H](OCC2CCCC2)[C@H]2OCCC[C@H]21,7.95%
7,CC(C)n1ccnc1C1CCN(Cc2ccc(Cl)c(F)c2)CC1,9.45%
8,CCN(C(=O)c1ccc(-n2ncc(C#N)c2N)cc1)C1CCCC1,6.53%
9,Cc1cnn(CC2CN(CC(=O)NCc3ccccn3)CCO2)c1 (stereo not given),-8.24%
10,Cc1nc(C2CCCN(C(=O)c3ccc(N4CCCC4)nc3)C2)no1 (stereo not given),-2.58%
11,COC(=O)[C@H](C)NC(=O)c1cc(-c2cccc(Cl)c2)no1,0.419%
12,COc1cccc(C(=O)Nc2cc(CC(C)C)nn2C)c1,-7.31%
13,CN1CCN(c2cc(CCNC(=O)C3CCC3)nc(C3CC3)n2)CC1,-3.83%
14,Cc1nc(C)n(CC2CCCN2Cc2nc(-c3cccs3)no2)n1 (stereo not given),-2.77%
15,Cc1ccc(CNC(=O)CN2CCCC(Cn3cncn3)C2)s1 (stereo not given),-2.78%
16,O=C(CCN1CCCC1=O)NCc1cccnc1Oc1ccccc1,-8.91%
17,CCCSCC(=O)NS(=O)(=O)c1ccc2c(c1)OCCO2,-3.99%
18,Cn1ccnc1CN1CCN(c2ccc(C#N)cc2F)CC1,-2.39%
19,Cc1ncc(S(C)(=O)=O)c(C2CCCNC2)n1 (stereo not given),0.276%
20,Cn1cnc2c1CCN(Cc1csc(-c3ccsc3)n1)C2,3.77%
